In PubChem BioAssay:
A number with no mark means an inactive call. The source made the active and inactive calls.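 How the source made its calls: active means inhibition above the hit cutoff set in the earlier primary screen (cut at about 27% in these data); inactive means the rest.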

Biological target: Protein phosphatase methylesterase 1 (Homo sapiens) (UniProt Q9Y570)
Assay: human PME-1 methylesterase inhibition confirmation – biochemical, fluorescence polarization, FP-Rh probe, triplicate (AID 2171);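 further: 0% = enzyme with DMSO and 100% = wells lacking PME-1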
Settings: recombinant PME-1, FP-Rh probe fluorescence polarization; at 5.9 µM; active compounds read high

Sequence of Protein phosphatase methylesterase 1 (Homo sapiens) (Q9Y570 whole entry, looked up): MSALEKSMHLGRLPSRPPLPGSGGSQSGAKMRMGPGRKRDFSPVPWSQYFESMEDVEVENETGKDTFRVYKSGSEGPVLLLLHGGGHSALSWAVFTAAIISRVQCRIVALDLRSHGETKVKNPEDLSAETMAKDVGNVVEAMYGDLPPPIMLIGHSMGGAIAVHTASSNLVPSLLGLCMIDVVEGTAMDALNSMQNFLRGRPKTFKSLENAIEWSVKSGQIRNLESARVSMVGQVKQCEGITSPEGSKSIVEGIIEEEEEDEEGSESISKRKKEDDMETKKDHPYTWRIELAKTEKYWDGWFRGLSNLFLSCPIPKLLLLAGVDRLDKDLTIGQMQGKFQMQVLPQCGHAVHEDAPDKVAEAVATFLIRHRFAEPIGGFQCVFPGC

`COc1ccc2[nH]c3c(N4CCc5ccccc5C4)ncnc3c2c1` was tested. Which inhibition did it give?
The inhibition was 30.2% (active).

For `O=C(O)c1ccccc1Nc1cccc(OCc2ccc3ccccc3n2)c1`, which inhibition is on record?
Its inhibition is 20%.

Which inhibition does the source give for `COc1ccc(NC(C(=O)Nc2cccc(C(C)=O)c2)c2ccccc2)cc1` (stereo not given) here?
The inhibition was 36% (active).

For `COc1ccc(NC(=O)Nc2nnc(N3CCCCC3C)s2)cc1OC` (stereo not given), which inhibition is on record?
Its inhibition is 43.7% (active).

`CCc1nnc(NC(=O)c2sc3nc4c(cc3c2N)CCCCCC4)s1` was tested. Which inhibition did it give?
The inhibition was 16.3%.

`CCOC(=O)c1c(C)[nH]c(C2=NNC(=Nc3ccc(OCC)cc3)SC2)c1C` was tested. Which inhibition did it give?
Its inhibition is 18.9%.

For `Cc1ccc(O)c(C(=O)c2cc(C#N)c(=O)n(-c3nccs3)c2)c1`, which inhibition is on record?
The inhibition was -1.15%.

For `O=C(CN1CCN(S(=O)(=O)c2ccc(Br)cc2)CC1)N/N=C/c1cc([N+](=O)[O-])ccc1Cl`, which inhibition is on record?
Its inhibition is 21%.

For `Cc1cccc(NC(=O)CN2C(=O)S/C(=C\c3ccc(O)c([N+](=O)[O-])c3)C2=O)c1`, which inhibition is on record?
The inhibition was 24.7%.

`Cc1ccc(N/N=C(\C#N)C(N)=S)c(C)c1` was tested. Which inhibition did it give?
Its inhibition is 57.9% (active).

How did the inhibition turn out when `CCOc1ccc(C(=O)NC(C)CCc2ccccc2)cc1` (stereo not given) was run?
The inhibition was -6.46%.

How did the inhibition turn out when `CCN(CC(=O)Nc1c(C(=O)OC)[nH]c2ccc(Cl)cc12)c1ccc2c(c1)OCO2` was run?
The inhibition was 6.28%.

With `CCOC(=O)c1ccc(Nc2nc(N)c3cc(OC)c(OC)cc3n2)cc1` as the compound, how does the inhibition read?
The inhibition was 27.9% (active).

For `Cc1cc(O)c(NC(=S)NC(=O)c2ccc(-c3ccc(Cl)cc3)o2)cc1C`, which inhibition is on record?
The inhibition was 42.2% (active).

Which inhibition does the source give for `O=C(O)c1ccc(N=Nc2c(O)[nH]c3cc(Cl)ccc23)cc1` here?
The inhibition was 116% (active).

With `Nc1[nH]n(-c2ccccc2)c(=O)c1N=Nc1ccc2c(c1)OCCO2` as the compound, how does the inhibition read?
Its inhibition is 34.5% (active).

Which inhibition does the source give for `Oc1[nH]c2ccccc2c1N=Nc1ncnc2c1oc1ccccc12` here?
Its inhibition is 35% (active).

For `O=C(CCCSc1ccccc1)Nc1nc(-c2ccco2)c(-c2ccco2)s1`, which inhibition is on record?
Its inhibition is 6.79%.

`COc1cc(OC)c2cc(C(=O)N/N=C/c3ccccc3O)[nH]c2c1` was tested. Which inhibition did it give?
Its inhibition is 19.1%.

`COc1ccc(/C=N/Nc2cc(C)nc3ccc(Br)cc23)cc1` was tested. Which inhibition did it give?
Its inhibition is 12.9%.

How did the inhibition turn out when `Oc1[nH]c2ccccc2c1N=Nc1nc2ccccc2s1` was run?
The inhibition was 14.1%.

How did the inhibition turn out when `CCCCn1c(/C=N/Nc2nc3ccccc3[nH]2)nc2ccccc21` was run?
Its inhibition is 61.3% (active).

`Nc1ccc(Nc2nc3ccccc3[nH]2)cc1` was tested. Which inhibition did it give?
The inhibition was 43.7% (active).

How did the inhibition turn out when `Cc1cc(C(=O)N/N=C/c2cccc([N+](=O)[O-])c2)c(C)n1-c1ccccc1` was run?
The inhibition was -3.77%.

`Oc1nc(Nc2ccccc2)sc1/C=C1\C=Nc2ccccc21` was tested. Which inhibition did it give?
The inhibition was -2.4%.

`COc1cc2c(cc1NC(=O)Nc1cccc(C)c1)oc1ccccc12` was tested. Which inhibition did it give?
Its inhibition is 12.2%.

How did the inhibition turn out when `Cc1cc(C)c(C#N)c(SCc2nc3ccccc3[nH]2)n1` was run?
The inhibition was 11.9%.

Which inhibition does the source give for `Cc1ccc(-c2csc(-c3c[nH]c4ccccc34)n2)cc1` here?
The inhibition was 11.1%.

`Brc1ccc(C2Nc3cccc4cccc(c34)N2)s1` was tested. Which inhibition did it give?
Its inhibition is 20.5%.

For `Cc1ccc(S(=O)(=O)CCSc2cccc(C(=O)Nc3ccccc3C(=O)O)c2)cc1`, which inhibition is on record?
Its inhibition is 35.8% (active).

`Cc1ccc(S(=O)(=O)N2CCN(C(=O)Cn3cnc4c3c(=O)n(C)c(=O)n4C)CC2)cc1C` was tested. Which inhibition did it give?
The inhibition was 20.7%.

How did the inhibition turn out when `CC(C)(C)n1nnnc1C(c1cccs1)N(Cc1cccnc1)Cc1ccco1` (stereo not given) was run?
The inhibition was 15.8%.

How did the inhibition turn out when `Cc1ccc(-c2nc(Nc3ccc(O)cc3)c3ccccc3n2)cc1` was run?
Its inhibition is 6.25%.

For `Cc1cccc(OCCn2cc(/C=N/NC(=O)c3ccncc3)c3ccccc32)c1`, which inhibition is on record?
The inhibition was 2.22%.

How did the inhibition turn out when `O=C(NC(C(=O)N/N=C/c1cc([N+](=O)[O-])ccc1O)c1n[nH]c(=O)c2ccccc12)c1ccccc1` (stereo not given) was run?
Its inhibition is 58.3% (active).

How did the inhibition turn out when `O=C(O)c1cc(N/N=C/c2c(O)ccc3ccccc23)ccc1Cl` was run?
The inhibition was 20.7%.

Which inhibition does the source give for `CCOc1ccccc1/C=C(\C#N)C(=O)Nc1cccc(C(=O)O)c1` here?
The inhibition was 5.46%.

`CCCCC(=O)NC(c1ccccc1Cl)c1c(O)ccc2ccccc12` (stereo not given) was tested. Which inhibition did it give?
Its inhibition is 32.1% (active).

How did the inhibition turn out when `Cc1c(C(=O)OC/C(O)=C(\C#N)c2nc3ccccc3[nH]2)oc2ccccc12` was run?
Its inhibition is -5.29%.

How did the inhibition turn out when `CCOc1cc(/C=N/NC(=O)c2cccc([N+](=O)[O-])c2)ccc1OS(=O)(=O)c1ccccc1` was run?
The inhibition was 19.9%.
